Data on 33 compounds can be found in PubChem BioAssay (Tox21).

“And” between values parts separate entries of the source, which are not always exact repeats. Identical values can stand only once. Results filed as inconclusive are left out. A call without a number means that no potency is given here. More than one record can exist for a structure, and the calls need not agree. The source made the active and inactive calls. Calls come from the whole dose curve.
Potency is the fitted concentration of half-maximal effect.

Chain of 5-hydroxytryptamine receptor 2A (Homo sapiens) (P28223 whole entry, looked up): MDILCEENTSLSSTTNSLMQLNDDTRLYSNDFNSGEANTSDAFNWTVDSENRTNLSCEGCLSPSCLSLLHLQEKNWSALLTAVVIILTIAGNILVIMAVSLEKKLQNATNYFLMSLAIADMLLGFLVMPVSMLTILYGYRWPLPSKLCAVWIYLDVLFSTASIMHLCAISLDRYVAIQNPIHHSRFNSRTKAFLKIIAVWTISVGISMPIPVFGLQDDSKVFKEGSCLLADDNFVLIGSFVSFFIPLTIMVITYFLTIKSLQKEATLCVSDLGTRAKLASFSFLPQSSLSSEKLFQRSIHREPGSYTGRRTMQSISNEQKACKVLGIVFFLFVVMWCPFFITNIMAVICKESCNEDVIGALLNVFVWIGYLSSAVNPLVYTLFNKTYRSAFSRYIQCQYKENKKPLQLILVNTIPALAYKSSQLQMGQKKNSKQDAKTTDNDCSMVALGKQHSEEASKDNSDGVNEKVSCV
Chain of Muscarinic acetylcholine receptor M1 (Homo sapiens) (P11229 whole entry, looked up): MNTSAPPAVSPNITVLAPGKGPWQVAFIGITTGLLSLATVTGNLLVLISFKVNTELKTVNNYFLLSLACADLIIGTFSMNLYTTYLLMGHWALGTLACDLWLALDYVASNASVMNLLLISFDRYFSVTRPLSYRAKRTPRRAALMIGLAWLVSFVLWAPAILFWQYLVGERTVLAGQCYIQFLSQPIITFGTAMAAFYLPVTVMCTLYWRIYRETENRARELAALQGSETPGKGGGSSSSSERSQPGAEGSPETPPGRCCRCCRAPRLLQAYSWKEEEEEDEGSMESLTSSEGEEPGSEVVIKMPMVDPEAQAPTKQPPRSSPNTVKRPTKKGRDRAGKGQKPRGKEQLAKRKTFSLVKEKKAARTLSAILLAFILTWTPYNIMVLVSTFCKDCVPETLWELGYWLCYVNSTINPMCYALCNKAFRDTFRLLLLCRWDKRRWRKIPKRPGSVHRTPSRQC

One assay has as its target 5-hydroxytryptamine receptor 2A (Homo sapiens) (UniProt P28223). Kind of assay: 5-hydroxytryptamine receptor 2A (HTR2A) small molecule antagonists, cell-based qHTS assay (AID 1963586). Note: nearly all actives have a fitted effect of over 45% in size. The settings on record: HTR2A-CHO cells, DOI-induced calcium flux, fluorescence; series mostly up to 61.5 µM. The method in brief:
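CHO cells stably expressing human HTR2A were plated for 18 h at 37 C, then loaded with calcium dye for 1 h. Compounds were preincubated 5 min at room temperature before DOI (4 nM solution) was added. Kinetic fluorescence was read for 3 min.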
As for `Cc1cc(CCC(=O)OCCOCCOCCOC(=O)CCc2cc(C)c(O)c(C(C)(C)C)c2)cc(C(C)(C)C)c1O`, the Potency entry was “inactive”.

`C[Si](C)O[Si](C)(C)O[Si](C)(C)O[Si](C)C`: the Potency result was “inactive”.

As to `C[C@H]1C[C@H](O)c2ccsc2S1(=O)=O`, the Potency result is “inactive”.

For `CC1=CCC(C(C)(C)O)CC1` (configuration not stated), the Potency entry was “inactive”.

In the case of `CCC(C)=O`, the Potency entry is “inactive”.

Turning to `N=c1nc(N2CCCCC2)cc(N)n1O`, the Potency entry was “inactive”.

For `CC(C)CCCC(C)N` (configuration not stated), the Potency entry is “inactive”.

For the compound `COc1ccc2c(c1)CCCC2=O`, the Potency result was “inactive”.

As to `CC1=CCC(O)(C(C)C)CC1` (configuration not stated), the Potency entry was “inactive”.

Turning to `COC(=O)c1ccccc1C(=O)c1ccc(OCCN2CCCCC2)cc1`, the Potency result was “inactive”.

Consider `c1coc(CNc2ncnc3nc[nH]c23)c1`, for which the Potency entry is “inactive”.

On to `CC1=C(O)C(=O)C(C)O1` (configuration not stated), for which the Potency entry is “inactive”.

Take `Cc1[nH]cnc1-c1ccc(Cl)cc1`: the Potency entry is “inactive”.

Take `C1CCCC1`: the Potency entry was “inactive”.

Turning to `CCCC(=O)CC`, the Potency result was “inactive”.

As for `Oc1ccc(Cl)cc1Sc1cc(Cl)ccc1O`, the Potency is 29.7 µM (active) and inactive.

`CCOCOCC`: the Potency entry was “inactive”.

Consider `C1C[C@@H]2[C@H]3CC[C@H](C3)[C@@H]2C1`, for which the Potency entry was “inactive”.

As for `CC(C)C(=O)c1ccccc1`, the Potency result is “inactive”.

For `Cc1nc2ccccc2s1`, the Potency entry was “inactive”.

On to `COCCOCCOCCOCCOCCO`, for which the Potency entry was “inactive”.

For `O=C(O)c1cc(-c2ccccc2)nc2ccccc12`, the Potency result was “inactive”.

In the case of `O=C(O)CCCCCCCCCCCC(=O)O`, the Potency result was “inactive”.

As to `O=S(=O)(O)c1cccc2ccccc12`, the Potency result was “inactive”.

`COC(=O)CCCCC(=O)O`: the Potency result is “inactive”.

As to `O=C(c1ccc(O)cc1O)c1ccc(O)cc1O`, the Potency result was “inactive”.

Take `O=C(CCNNC(=O)c1ccncc1)NCc1ccccc1`: the Potency result was “inactive”.

With `NCCc1ccc(O)c(O)c1`, the Potency entry was “inactive”.

For the compound `O=C(O)c1ccc(CO)o1`, the Potency entry is “inactive”.

Regarding `O=C(O)CSCC(=O)NC1CCSC1=O` (configuration not stated), the Potency result was “inactive”.

Another assay has the same target. The experiment in a line: 5-hydroxytryptamine receptor 2A (HTR2A) small molecule agonists, cell-based qHTS assay (AID 1963587). Note: nearly all actives have a fitted effect of over 30% in size. The settings on record: HTR2A-CHO cells, calcium flux fluorescence, agonist mode; series mostly up to 76.8 µM. The method in brief: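 CHO cells stably expressing human HTR2A, plated 18 h, loaded with calcium dye 1 h at 37 C. Agonist mode: compounds added and intracellular calcium fluorescence recorded kinetically for 2 min at 1 sec intervals.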
On to `Cc1cc(CCC(=O)OCCOCCOCCOC(=O)CCc2cc(C)c(O)c(C(C)(C)C)c2)cc(C(C)(C)C)c1O`, for which the Potency result is “inactive”.

Take `C[Si](C)O[Si](C)(C)O[Si](C)(C)O[Si](C)C`: the Potency result was “inactive”.

In the case of `C[C@H]1C[C@H](O)c2ccsc2S1(=O)=O`, the Potency entry is “inactive”.

As to `CC1=CCC(C(C)(C)O)CC1` (configuration not stated), the Potency result is “inactive”.

Consider `CCC(C)=O`, for which the Potency result was “inactive”.

On to `N=c1nc(N2CCCCC2)cc(N)n1O`, for which the Potency result was “inactive”.

Regarding `CC(C)CCCC(C)N` (configuration not stated), the Potency result is “inactive”.

In the case of `COc1ccc2c(c1)CCCC2=O`, the Potency entry is “inactive”.

Regarding `CC1=CCC(O)(C(C)C)CC1` (configuration not stated), the Potency result was “inactive”.

Turning to `CCCCCCCC(=O)[O-].CCCCCCCC(=O)[O-].[Zn+2]`, the Potency result was “inactive”.

Turning to `COC(=O)c1ccccc1C(=O)c1ccc(OCCN2CCCCC2)cc1`, the Potency result was “inactive”.

Turning to `c1coc(CNc2ncnc3nc[nH]c23)c1`, the Potency entry was “inactive”.

Regarding `CC1=C(O)C(=O)C(C)O1` (configuration not stated), the Potency result is “inactive”.

Turning to `Cc1[nH]cnc1-c1ccc(Cl)cc1`, the Potency result is “inactive”.

On to `C1CCCC1`, for which the Potency entry was “inactive”.

Consider `CCCC(=O)CC`, for which the Potency entry is “inactive”.

Take `Oc1ccc(Cl)cc1Sc1cc(Cl)ccc1O`: the Potency result is “inactive”.

`CCOCOCC`: the Potency entry is “inactive”.

With `C1C[C@@H]2[C@H]3CC[C@H](C3)[C@@H]2C1`, the Potency result is “inactive”.

Consider `CC(C)C(=O)c1ccccc1`, for which the Potency entry was “inactive”.

Regarding `Cc1nc2ccccc2s1`, the Potency entry is “inactive”.

Turning to `COCCOCCOCCOCCOCCO`, the Potency entry was “inactive”.

Regarding `O=C(O)c1cc(-c2ccccc2)nc2ccccc12`, the Potency result was “inactive”.

For the compound `COc1cc(C(=S)N2CCOCC2)ccc1O`, the Potency entry is “inactive”.

With `O=C(O)CCCCCCCCCCCC(=O)O`, the Potency result is “inactive”.

As for `O=S(=O)(O)c1cccc2ccccc12`, the Potency result was “inactive”.

For the compound `COC(=O)CCCCC(=O)O`, the Potency entry was “inactive”.

With `O=C(c1ccc(O)cc1O)c1ccc(O)cc1O`, the Potency result was “inactive”.

Consider `O=C(CCNNC(=O)c1ccncc1)NCc1ccccc1`, for which the Potency entry was “inactive”.

For the compound `O=C(O)c1cc(O)c(O)c(O)c1`, the Potency result is “inactive”.

Turning to `NCCc1ccc(O)c(O)c1`, the Potency entry is “inactive and 6.01 µM (active)”.

For `O=C(O)c1ccc(CO)o1`, the Potency result is “inactive”.

Another assay deals with Muscarinic acetylcholine receptor M1 (Homo sapiens) (UniProt P11229). The experiment in a line: Cholinergic receptor muscarinic 1 (CHRM1) small molecule antagonists, cell-based qHTS assay (AID 1963588). Note: nearly all actives have a fitted effect of over 40% in size. To be noted: CHRM1-CHO antagonist mode, calcium flux fluorescence; series mostly up to 61.5 µM. The method in brief:
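Compounds were tested at 15 concentrations in three independent runs. Dye-loaded CHRM1-CHO cells were exposed 5 min at room temperature before stimulation by acetylcholine added at 50nM. Intracellular calcium was read kinetically on FDSS for 3 min.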
Regarding `Cc1cc(CCC(=O)OCCOCCOCCOC(=O)CCc2cc(C)c(O)c(C(C)(C)C)c2)cc(C(C)(C)C)c1O`, the Potency result is “inactive”.

In the case of `C[Si](C)O[Si](C)(C)O[Si](C)(C)O[Si](C)C`, the Potency result was “inactive”.

`C[C@H]1C[C@H](O)c2ccsc2S1(=O)=O`: the Potency result is “inactive”.

For the compound `CC1=CCC(C(C)(C)O)CC1` (configuration not stated), the Potency result was “inactive”.

In the case of `CCC(C)=O`, the Potency result is “inactive”.

Take `N=c1nc(N2CCCCC2)cc(N)n1O`: the Potency entry was “inactive”.

As to `CC(C)CCCC(C)N` (configuration not stated), the Potency result is “inactive”.

Take `COc1ccc2c(c1)CCCC2=O`: the Potency result is “inactive”.

Take `CCCCCCCC(=O)[O-].CCCCCCCC(=O)[O-].[Zn+2]`: the Potency entry was “inactive”.

Regarding `COC(=O)c1ccccc1C(=O)c1ccc(OCCN2CCCCC2)cc1`, the Potency is 36.5 nM (active).

As to `c1coc(CNc2ncnc3nc[nH]c23)c1`, the Potency entry is “inactive”.

Turning to `CC1=C(O)C(=O)C(C)O1` (configuration not stated), the Potency entry is “inactive”.

As to `Cc1[nH]cnc1-c1ccc(Cl)cc1`, the Potency result is “inactive”.

Take `C1CCCC1`: the Potency entry was “inactive”.

As for `CCCC(=O)CC`, the Potency entry is “inactive”.

For the compound `Oc1ccc(Cl)cc1Sc1cc(Cl)ccc1O`, the Potency entry was “inactive”.

As for `CCOCOCC`, the Potency result is “inactive”.

Consider `C1C[C@@H]2[C@H]3CC[C@H](C3)[C@@H]2C1`, for which the Potency result is “inactive”.

As to `CC(C)C(=O)c1ccccc1`, the Potency result is “inactive”.

With `Cc1nc2ccccc2s1`, the Potency result is “inactive”.

For the compound `COCCOCCOCCOCCOCCO`, the Potency entry was “inactive”.

On to `O=C(O)c1cc(-c2ccccc2)nc2ccccc12`, for which the Potency result is “inactive”.

In the case of `COc1cc(C(=S)N2CCOCC2)ccc1O`, the Potency entry was “inactive”.

For `O=C(O)CCCCCCCCCCCC(=O)O`, the Potency entry was “inactive”.

For `O=S(=O)(O)c1cccc2ccccc12`, the Potency result is “inactive”.

As to `O=C(c1ccc(O)cc1O)c1ccc(O)cc1O`, the Potency result is “inactive”.

`O=C(CCNNC(=O)c1ccncc1)NCc1ccccc1`: the Potency result was “inactive”.

As to `NCCc1ccc(O)c(O)c1`, the Potency result was “inactive”.

Regarding `O=C(O)c1ccc(CO)o1`, the Potency entry is “inactive”.

For `O=C(O)CSCC(=O)NC1CCSC1=O` (configuration not stated), the Potency entry is “inactive”.
